The target of experiment [1] is Galactokinase (Homo sapiens) (UniProt P51570). The experiment can be described thus: qHTS Validation Assay for Inhibitors of Human Galactokinase (GALK) (AID 493189). The essentials: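 Inhibition was measured as remaining ATP, detected by luciferase luminescence after a 1 h room-temperature reaction. Final conditions: 5 nM GALK, 100 uM galactose, 35 uM ATP, pH 8.0 HEPES buffer.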

Experiment [2] can be described thus: Validation screen for small molecules that induce DNA re-replication in SW480 colon adenocarcinoma cells (AID 504364). The essentials:
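SW480 cells (250/well) exposed 48 h at 37 C, 5% CO2, then Hoechst-stained 40 min. Nuclear DNA content imaged by fluorescence scanning (405 nm excitation, 500-530 nm emission); re-replication scored as increased nuclei with elevated intensity.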

Experiment [3] deals with Phosphoglycerate kinase, glycosomal (Trypanosoma brucei brucei) (UniProt P07378). The experiment can be described thus: qHTS Validation Assay to Find Inhibitors of Phosphoglycerate Kinase (AID 504547). The method, boiled down: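 PGK activity was coupled to GAPDH (100nM final), which generates the unstable substrate 1,3-bisphosphoglycerate in-well. Reactions ran 60 minutes at room temperature in 100mM TEA pH 7.6, 5mM MgCl2, 0.01% Tween-20, then Kinase-Glo Plus luminescence was read.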
(In general: Quantitative high-throughput screening tests each substance at several concentrations.)

The target in experiment [4] is phosphoglycerate mutase (Leishmania major) (UniProt Q4Q090). The experiment can be described thus: qHTS Validation Assay to Find Inhibitors of Phosphoglycerate Mutase (AID 504548). Also: series mostly up to about 58 µM. As to conditions: Potency: inhibition qHTS. The method, boiled down: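 Lm PGAM 1.25nM final; 100 mM TEA pH 7.6, 5 mM MgCl2, 0.01% Tween-20; 45 min RT; Kinase-GloPlus, 10 min; end-point luminescence. Enzyme-free wells as negative controls.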

Experiment [5] in a line: Inducers of the Endoplasmic Reticulum Stress Response (ERSR) in human glioma: Validation (AID 504836). The essentials: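 Stably transfected U87-MG glioma cells carrying a GRP78-based luciferase sensor; 16 h compound incubation. Luminescence end-point read 10 min after Bright-Glo addition at room temperature.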
Experiment [6] deals with Ubiquitin carboxyl-terminal hydrolase 1 (Homo sapiens) (UniProt O94782). The experiment can be described thus: Inhibitors of USP1/UAF1: Pilot qHTS (AID 504865).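 Also: rhodamine fluorescence freed from ubiquitin-rhodamine substrate followed over time; top concentration of the series differs between compounds; nearly all actives have a fitted effect of over 35% in size.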 The method, boiled down:
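Deubiquitinase activity followed as kinetic rhodamine fluorescence release from 150 nM Ub-Rho. 1 nM USP1/UAF1 with compound, after 15 min room-temperature preincubation, in HEPES pH 7.8 buffer containing TCEP, EDTA, BSA and Tween-20.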

Experiment [7] is described as follows: qHTS for Inhibitors of ATXN expression: Validation of Cytotoxic Assay (AID 588349). Also: potency is read from the fitted curve at half-maximal effect. The essentials: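 HEK293 cells treated with titrated compound for 72 hr at 37 degrees C; viability read as intracellular ATP by CellTiter Glo luminescence.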
A short description of experiment [8]: qHTS for Inhibitors of ATXN expression: Validation (AID 588378). Also: nearly all actives have a fitted effect of over 75% in size. Also: potency is read from the fitted curve at half-maximal effect. The essentials: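 Luciferase luminescence (Bright-Glo) from an ATXN2-FFLuc HEK293 line after 24 h compound exposure at 37 °C, preceded by a CellTiter-Fluor fluorescence viability read. Serial dilutions of a reference ATXN2 inhibitor and a luciferase inhibitor served as controls.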
The target of experiment [9] is DNA dC->dU-editing enzyme APOBEC-3G (Homo sapiens) (UniProt Q9HC16). The experiment can be described thus: qHTS for inhibitors of Vif-A3G interactions: Validation (AID 588379). The method, boiled down: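 HeLa cells stably expressing Vif and A3G-eYFP, 700 cells/well, incubated overnight at 37 deg C, then exposed to compound overnight at 37 deg C. Inhibition of Vif-mediated degradation read as increased yellow fluorescence (Ex 488/Em 500-530) by laser-scanning cytometry.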

Experiment [10] concerns the target Peptidyl-prolyl cis-trans isomerase NIMA-interacting 1 (Homo sapiens) (UniProt Q13526). The experiment can be described thus: qHTS Validation Assay to Find Inhibitors of Pin1 (AID 504536; active = well fitted inhibition curve with a large enough effect in the polarisation, with a control signal flat, not every such curve was filed as active; the % refers to the polarisation). The essentials: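 Fluorescence polarization competition: compounds (titration) displace HiFluor-488-labeled Pin1-1b peptide from Pin1 (0.3 uM final) in pH 7.5 HEPES buffer with DTT, 10 min at room temperature; %Activity normalized to no-enzyme wells, curves fitted.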

SMILES strings stand for the structures. Inconclusive results are not listed. Activity calls are given as the source filed them. Unless noted, calls follow the shape of the dose curve; as a rule, active = well fitted curve in the direction sought with a large enough effect; inconclusive = small, poorly fitted or top-dose-only effect, or another doubt; inactive = no such curve, though single readings can be large; an effect the other way counts as inactive or inconclusive.

Chain of Phosphoglycerate kinase, glycosomal (Trypanosoma brucei brucei) (P07378 whole entry, looked up): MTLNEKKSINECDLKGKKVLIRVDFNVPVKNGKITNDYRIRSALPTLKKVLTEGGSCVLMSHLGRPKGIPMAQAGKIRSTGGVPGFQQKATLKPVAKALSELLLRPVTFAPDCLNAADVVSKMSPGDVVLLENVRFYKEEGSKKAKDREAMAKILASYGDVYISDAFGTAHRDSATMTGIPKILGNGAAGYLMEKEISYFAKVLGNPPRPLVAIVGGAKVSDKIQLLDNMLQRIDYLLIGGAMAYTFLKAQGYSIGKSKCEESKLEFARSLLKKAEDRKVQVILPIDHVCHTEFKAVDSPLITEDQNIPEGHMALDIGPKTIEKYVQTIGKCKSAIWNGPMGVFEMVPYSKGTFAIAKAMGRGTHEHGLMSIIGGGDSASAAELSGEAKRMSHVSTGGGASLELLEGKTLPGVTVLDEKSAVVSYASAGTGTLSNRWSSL
Chain of DNA dC->dU-editing enzyme APOBEC-3G (Homo sapiens) (Q9HC16 whole entry, looked up): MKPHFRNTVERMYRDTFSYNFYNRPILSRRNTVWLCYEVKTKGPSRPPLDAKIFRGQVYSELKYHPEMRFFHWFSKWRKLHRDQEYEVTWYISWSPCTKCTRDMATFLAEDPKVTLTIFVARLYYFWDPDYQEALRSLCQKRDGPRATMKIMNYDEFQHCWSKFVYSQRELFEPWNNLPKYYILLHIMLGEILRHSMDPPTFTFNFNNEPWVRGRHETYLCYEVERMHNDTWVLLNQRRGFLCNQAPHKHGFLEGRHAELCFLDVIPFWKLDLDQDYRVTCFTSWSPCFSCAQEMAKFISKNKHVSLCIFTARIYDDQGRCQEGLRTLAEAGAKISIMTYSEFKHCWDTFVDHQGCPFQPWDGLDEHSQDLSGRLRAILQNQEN
Chain of phosphoglycerate mutase (Leishmania major) (Q4Q090 1-553): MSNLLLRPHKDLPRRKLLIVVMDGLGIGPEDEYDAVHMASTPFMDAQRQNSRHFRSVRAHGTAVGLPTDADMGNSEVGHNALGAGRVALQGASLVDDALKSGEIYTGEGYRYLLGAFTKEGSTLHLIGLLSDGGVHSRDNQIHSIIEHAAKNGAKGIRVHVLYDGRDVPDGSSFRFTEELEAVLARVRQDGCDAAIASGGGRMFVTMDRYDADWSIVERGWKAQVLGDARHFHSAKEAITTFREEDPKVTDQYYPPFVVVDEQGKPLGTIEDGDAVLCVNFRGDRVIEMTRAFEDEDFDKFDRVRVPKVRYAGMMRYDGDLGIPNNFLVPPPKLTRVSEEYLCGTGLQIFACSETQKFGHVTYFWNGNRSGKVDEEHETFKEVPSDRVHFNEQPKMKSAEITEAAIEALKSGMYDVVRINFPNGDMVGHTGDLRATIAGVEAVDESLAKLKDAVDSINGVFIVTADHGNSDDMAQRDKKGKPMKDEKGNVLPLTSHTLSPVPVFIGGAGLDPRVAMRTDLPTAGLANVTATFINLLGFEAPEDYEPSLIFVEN
Chain of Ubiquitin carboxyl-terminal hydrolase 1 (Homo sapiens) (O94782 whole entry, looked up): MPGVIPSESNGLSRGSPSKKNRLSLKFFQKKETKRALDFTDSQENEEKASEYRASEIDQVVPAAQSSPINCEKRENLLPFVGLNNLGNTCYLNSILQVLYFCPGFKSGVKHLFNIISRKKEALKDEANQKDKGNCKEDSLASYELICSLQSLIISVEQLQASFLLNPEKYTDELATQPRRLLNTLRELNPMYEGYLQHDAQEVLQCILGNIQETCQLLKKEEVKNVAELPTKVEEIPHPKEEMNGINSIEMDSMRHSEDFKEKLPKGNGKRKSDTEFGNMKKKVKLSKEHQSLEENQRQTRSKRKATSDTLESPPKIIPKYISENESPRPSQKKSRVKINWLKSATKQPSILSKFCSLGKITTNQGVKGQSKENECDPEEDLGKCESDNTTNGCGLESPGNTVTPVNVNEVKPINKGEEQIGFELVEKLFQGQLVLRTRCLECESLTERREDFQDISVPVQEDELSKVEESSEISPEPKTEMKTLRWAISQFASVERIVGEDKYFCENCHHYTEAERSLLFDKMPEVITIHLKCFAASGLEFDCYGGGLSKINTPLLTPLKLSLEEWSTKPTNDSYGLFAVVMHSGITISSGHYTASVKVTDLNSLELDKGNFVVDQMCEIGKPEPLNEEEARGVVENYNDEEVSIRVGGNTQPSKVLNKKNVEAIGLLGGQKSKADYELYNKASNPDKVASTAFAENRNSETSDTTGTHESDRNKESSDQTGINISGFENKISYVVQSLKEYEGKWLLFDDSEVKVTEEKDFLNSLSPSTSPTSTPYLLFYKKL
Chain of Galactokinase (Homo sapiens) (P51570 whole entry, looked up): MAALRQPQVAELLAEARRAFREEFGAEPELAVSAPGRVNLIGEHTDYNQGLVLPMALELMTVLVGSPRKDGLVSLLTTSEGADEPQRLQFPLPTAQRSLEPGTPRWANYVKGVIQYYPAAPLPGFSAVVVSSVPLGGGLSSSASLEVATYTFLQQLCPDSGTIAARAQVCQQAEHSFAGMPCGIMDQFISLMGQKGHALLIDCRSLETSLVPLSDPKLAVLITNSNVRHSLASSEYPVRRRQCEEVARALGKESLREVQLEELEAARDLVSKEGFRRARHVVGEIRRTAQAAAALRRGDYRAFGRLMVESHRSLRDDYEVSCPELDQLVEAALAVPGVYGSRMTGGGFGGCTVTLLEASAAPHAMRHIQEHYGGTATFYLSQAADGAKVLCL
Chain of Peptidyl-prolyl cis-trans isomerase NIMA-interacting 1 (Homo sapiens) (Q13526 whole entry, looked up): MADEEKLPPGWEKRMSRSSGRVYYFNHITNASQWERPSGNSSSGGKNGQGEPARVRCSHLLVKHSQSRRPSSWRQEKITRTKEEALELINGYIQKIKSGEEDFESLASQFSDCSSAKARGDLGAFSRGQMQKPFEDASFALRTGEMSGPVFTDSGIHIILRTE

With `NCCc1c[nH]c2ccc(C(N)=O)cc12`, the outcome in [1], in [5] and in [9] was inactive. Moreover, the Potency entry in experiment [2], in experiment [3], in experiment [4], in experiment [6], in experiment [7] and in experiment [8] was “inactive” each time.
Take `CN1CC[C@@]2(C)c3cc(O)ccc3N(C)C12` (stereo partly specified): the call in [1] and in experiment [5] was inactive. The Potency entry in [2], in experiment [3] and in [4] was “inactive” each time. For the same compound, the Potency in experiment [7] was 28.2 µM (active).
With `CC(=O)NBr`, the result in experiment [1] and in [5] was inactive. For the same compound, the Potency result in experiment [2], in [3], in experiment [4], in [7] and in experiment [8] was “inactive” throughout.
In the case of `C=CCN1CC[C@]23c4c5ccc(O)c4O[C@@H]2/C(=N/N=C2\CC[C@@]4(O)C6Cc7ccc(O)c8c7[C@@]4(CCN6CC=C)[C@@H]2O8)CC[C@@]3(O)C1C5`, the compound was called inactive in experiment [1] and in experiment [5]. In addition, the Potency result in experiment [2], in [3], in experiment [4] and in [6] was “inactive” each time. Moreover, the Potency in [8] was 20 µM (active).
As for `NCCCP(=O)(O)O`, the compound was called inactive in [1] and in experiment [5]. Further, the Potency result in [2], in experiment [3], in experiment [4], in experiment [7] and in [8] was “inactive” each time.
As to `CNC(=O)OCC[N+](C)(C)C`, the result in experiment [1] was inactive. The Potency entry in experiment [2] and in experiment [6] was “inactive” throughout.
Turning to `CCCN(CCC)[C@@H]1CCc2cccc(O)c2C1`, the compound was classed as inactive in experiment [1], in experiment [5] and in experiment [9]. The Potency result in experiment [2], in [3], in [4], in experiment [7] and in [8] was “inactive” throughout.
With `C[N+](C)(C)CC#CCOC(=O)Nc1cccc(Cl)c1`, in experiment [1], the result was inactive. In addition, the Potency entry in experiment [2], in experiment [3], in [4], in experiment [6], in experiment [7] and in experiment [8] was “inactive” each time.
With `CC12NC(Cc3ccccc31)c1ccccc12` (stereo unspecified), the outcome in [1] was inactive. The Potency entry in experiment [2], in experiment [3], in experiment [4], in experiment [6], in experiment [7] and in experiment [8] was “inactive” throughout.
Regarding `CCCN(CCC)C1CCc2cccc(O)c2C1` (stereo unspecified), the compound was called inactive in experiment [1] and in experiment [5]. The Potency result in [2], in [3], in experiment [4], in experiment [6], in experiment [7] and in experiment [8] was “inactive” throughout.
Turning to `c1ccc2cc(CC3=NCCN3)ccc2c1`, the compound was classed as inactive in [1] and in [5]. Besides, the Potency entry in experiment [2], in [3], in experiment [4], in experiment [6], in experiment [7] and in experiment [8] was “inactive” in each case.
For the compound `Cc1[nH]c2ccc(O)cc2c1CCN`, the compound was called inactive in [1] and in experiment [9]. Further, the Potency entry in [2], in experiment [3], in experiment [4], in experiment [6], in experiment [7] and in experiment [8] was “inactive” each time.
In the case of `NC(=O)CI`, the result in experiment [1] and in [5] was inactive. The Potency result in experiment [2], in experiment [3], in experiment [4], in [6], in experiment [7] and in experiment [8] was “inactive” in each case.
Consider `Cc1o[nH]c(=O)c1CC(N)C(=O)O` (stereo unspecified), for which the compound was classed as inactive in experiment [1]. Moreover, the Potency result in experiment [2], in experiment [3], in [4], in [6], in experiment [7] and in [8] was “inactive” in each case.
On to `CC(N)Cc1c[nH]c2ccc(OCc3cccs3)cc12` (stereo unspecified), for which the outcome in experiment [1] and in experiment [5] was inactive. Moreover, the Potency result in [2], in experiment [3], in experiment [4] and in experiment [6] was “inactive” each time. The Potency in [8] was 28.2 µM (active).
As for `CC1OC1P(=O)(O)O` (stereo unspecified), the result in [1] was inactive. The Potency result in experiment [2] and in experiment [6] was “inactive” in each case.
On to `O=S1(=O)N(CCN2CC=C(c3c[nH]c4cc(F)ccc34)CC2)c2cccc3c2N1CCC3`, for which the result in experiment [1] was inactive. The Potency result in experiment [10], in [3], in experiment [4] and in experiment [6] was “inactive” each time.
Regarding `CC(C)NP(=O)(NC(C)C)OP(=O)(NC(C)C)NC(C)C`, the compound was classed as inactive in experiment [1] and in experiment [5]. The Potency entry in [10], in experiment [3], in experiment [4], in experiment [6], in experiment [7] and in [8] was “inactive” in each case.
In the case of `NCC(CP(=O)(O)O)c1ccc(Cl)cc1` (stereo unspecified), the result in [1] and in experiment [5] was inactive. Besides, the Potency result in experiment [2], in experiment [3], in experiment [4], in experiment [6], in experiment [7] and in [8] was “inactive” each time.

These data come from PubChem BioAssay (NCATS).
